Results as given in PubChem BioAssay (NCATS).
Inconclusive results are not listed. Where a call stands in place of a potency, no number is given. Unmarked numbers belong to inactive results. Calls of active or inactive are those of the source. The call rests on the fitted dose curve; in most records, active means well fitted cell-killing curve with a large enough effect; inconclusive means small, poorly fitted or top-dose-only effect, or effect the other way; inactive means flat fitted curve, though single readings scatter. *1 amine or outer side, *2 acyl side, *3 side chain or, on linkers, in order; H or OH if unused. Where a SMILES comes first, the peptide text is derived from it. [ ]: non-standard residue; d: D form. X5 = CC(CC(O[*:1])C(=O)[*:2])C(=O)O; NMeV = CN[CH](C(=O)O)C(C)C; NMeA = CN[CH](C)C(=O)O; βAla = NCCC(=O)O

System: HeLa
Assay: Primary qHTS to identify gynecologic anti-cancer compounds using libraries of approved drugs and bioactive compounds (AID 1345084); further: nearly all actives have a fitted effect of over 55% in size
Details: Gynecologic cancer cell panel viability, ATPlite luminescence, 48 h; series mostly up to 57.5 µM
Excerpt: National Center for Advancing Translational Sciences [NCATS] Assay Overview: Chemotherapeutic drug responses vary from cancer to cancer and from patient to patient. These variations could be caused by a number of factors including patient genomic background, tumor mutations, tumor heterogeneity, and aspects of drug treatment. Chemotherapeutic drug resistance is also a common issue and can lead to ineffective treatment and patient death. Here we have profiled the cell killing effects of thousands of compounds to characterize the responses in three gynecological cancers, identify cancer-selective compounds, and understand the diversity of responses to these compounds from pan-cancer suppressors to single cell line selective compounds. In this assay, we screened a 7,914 compound drug library that included approved drug and bioactive compounds in six ovarian, three cervical, and […] placental cancer cell lines using the ATPlite assay for cell viability. […] The cervical cancer cell lines included HeLa, Ca Ski, and C-33 A. The placental cancer cell lines included JEG-3. HEK 293T cells were used as the control cell line to determine the selectivity index. ATPlite is a luminescence based assay reliant on the conversion of a luciferase substrate to light in the presence of ATP. As a cytotoxic compound will suppress growth and decrease the number of cells, the concentration of ATP will decrease, and less light signal will be detected in the well.
Assay Protocol Summary: 1,000 cells in 4 uL of media were dispensed into white, solid bottom 1536-well plates using a Multidrop Combi (Thermo Scientific). The Assay plates were incubated for 16 hours at 37 C with 5% CO2 in assay plates, followed by the addition of 23 nL of DMSO or drug dissolved in DMSO. Each compound was assayed in five concentrations (0.092, 0.46, 2.3, 11.5, and 57.5 uM), using the automated Wako 1536 Pin Tool workstation and incubated at 37 C with 5% CO2 48 hours. 4 uL of ATPlite, the ATP monitoring reagent, was then added to the each well of the assay plates using the Multidrop Combi reagent dispenser followed by incubation for 15 minutes at room temperature. The resulting luminescence was measured using the ViewLux plate reader.
Potency means the concentration at half of the fitted maximal effect.

Row | SMILES | Potency | activity change, negative = cytotoxicity
1 | CCCN(CCC)CCc1ccc(OC)c(OCCc2ccccc2)c1 | inactive | 
2 | C[C@@]1(CO)[C@H](O)CC[C@@]2(C)[C@H]1CC[C@H]1C[C@@H]3C[C@@]12CC[C@]3(O)CO | inactive | 
3 | C1=C(c2cnc[nH]2)c2ccsc2CC1 | inactive | 
4 | Cc1[nH]c2ccc(Cl)cc2c1CCN(C)C | inactive | 
5 | CC1=CC2(O)/C=C/C(C)(O)C(O)C(O)/C=C/C(=O)OC23C(=O)NC(CC(C)C)C3C1C (stereo not given) | inactive | 
6 | COc1ccc(CCNCc2ccc(OC)c3ccccc23)cc1 | inactive | 
7 | C[C@]12CC[C@H]3[C@@H](CCC4=C/C(=N/OCC(=O)O)CC[C@@]43C)[C@@H]1CC[C@@H]2O | inactive | 
8 | CO[C@H]1C[C@H](O[C@H]2CC[C@@]3(C)C(=CCC4C3CC[C@]3(C)[C@@H](C5=CC(=O)OC5)CC[C@]43O)C2)O[C@@H](C)[C@@H]1O[C@@H]1O[C@H](CO[C@@H]2O[C@H](CO)[C@@H](O)[C@H](O)[C@H]2O)[C@@H](O)[C@H](O)[C@H]1O (stereo not given in full) |  | 1.26% [at 11.6 µM]
9 | CN1C(=O)N(c2ccc(C#N)c(C(F)(F)F)c2)C(=O)[C@@]1(CO)c1ccccc1 | inactive | 
10 | CC(=O)N1N=C(c2ccc(N)cc2)c2cc3c(cc2C[C@H]1C)OCO3 | inactive | 
11 | CCC(C)C1NC(=O)C2CCCN2C(=O)C(CC(C)C(=O)O)OC(=O)CCNC(=O)C(C)N(C)C(=O)C(C(C)C)N(C)C1=O (stereo not given) (cyclo([X5]PI[NMeV][NMeA][βAla]); configuration not given here) | inactive | 
12 | CC(=O)OC[C@]12C[C@H](O)C(C)=C[C@H]1O[C@@H]1[C@H](O)[C@@H](O)[C@@]2(C)[C@]12CO2 | 7940 nM (active) | 
13 | C[C@@H]1C[C@@H](O)[C@]2(O)O[C@@H]3C[C@@]4(C=O)C(CC[C@@H]5C4CC[C@]4(C)[C@@](O)(C6=CC(=O)OC6)CC[C@]54O)C[C@H]3OC2O1 (stereo not given in full) | 3980 nM (active) | 
14 | CC(C)OC(=O)c1ccnc2cc(C(OCCN3CCCCC3)c3ccccc3Cl)sc12 (stereo not given) | inactive | 
15 | COc1ccc2c3c([nH]c2c1)C(C=C(C)C)N1C(=O)C2CCCN2C(=O)C1C3 (stereo not given) | inactive | 
16 | CS[C@]1(CO)C(=O)N2[C@H]3C(=CC=C[C@@H]3O)C[C@@]2(SC)C(=O)N1C | inactive | 
17 | CCC(C)C1NC(=O)C(C(C)=O)=C1O (stereo not given) | inactive | 
18 | C#C[C@]1(O)CC[C@H]2[C@@H]3CC[C@H]4Cc5nc6nc7ccccc7n6cc5C[C@]4(C)[C@H]3CC[C@@]21C | inactive | 
19 | C=C(C)[C@@H]1[C@H]2OC(=O)[C@H]1[C@]1(O)C[C@H]3O[C@]34C(=O)O[C@H]2[C@]14C | inactive | 
20 | c1ccc([C@@H]2C[C@H]2NC2CCNCC2)cc1 | inactive | 

Row | SMILES | Potency | activity change, negative = cytotoxicity
21 | COC(=O)[C@]12CCCC(C)(C)C1CCc1cc(C(C)C)c(O)c(O)c12 (stereo not given in full) | inactive | 
22 | C=CC(C)(C)c1[nH]c2c(CC=C(C)C)cc(CC=C(C)C)cc2c1C[C@@H]1NC(=O)[C@H](C)NC1=O | inactive | 
23 | C[C@@H]1Cc2c(Cl)cc(C(=O)N[C@@H](Cc3ccccc3)C(=O)O)c(O)c2C(=O)O1 | inactive | 
24 | CCCCn1cc(C(=O)c2cccc3ccccc23)c2ccccc21 | inactive | 
25 | COC(=O)[C@@]1(C)C(=O)C=C[C@]2(C)c3c(O)cc(C(C)C)cc3[C@H](O)[C@@H](OC(C)=O)C12 (stereo not given in full) | inactive | 
26 | CCOP(=O)(OCC)Oc1ccc2c(C)cc(=O)oc2c1 | inactive | 
27 | CO[C@@H]1[C@H](O)[C@@H](O[C@@H]2C[C@H]3CC[C@@H]4C(CC[C@]5(C)[C@@H](C6=CC(=O)OC6)CC[C@]45O)[C@@]3(C)[C@H](O)C2)O[C@H](C)[C@@H]1O (stereo not given in full) | 199 nM (active) | 
28 | CN1C(=O)[C@@H](Cc2c[nH]c3ccccc23)N=C(c2ccccc2F)c2ccccc21 | inactive | 
29 | CCCCN1[C@@H]2CC[C@H]1CC(OC(c1ccc(F)cc1)c1ccc(F)cc1)C2 (stereo not given in full) | inactive | 
30 | C[C@H](CCC(=O)O)C[C@H](C)C[C@H](C)C(=O)/C=C(\O)[C@H](C)C[C@H](C)C/C=C/[C@@H](C)[C@@H](O)[C@@H](C)[C@@H](O)C[C@@H]1CC[C@@](C)([C@H]2CC[C@@](C)([C@@H](C)O)O2)O1 | inactive | 
31 | CC1CCCCCC(=O)c2c(O)cc(O)cc2CC(=O)O1 (stereo not given) | inactive | 
32 | c1cncc(OC[C@@H]2CCN2)c1 | inactive | 
33 | C#CC1(O)CCC2C3CCC4=CC(=O)CCC4=C3C=CC21C (stereo not given) | 1120 nM (active) | 
34 | C=C1CC[C@H]2[C@@H](/C=C(\C)C(=O)[C@@]3(OC(C)=O)C[C@H](C)[C@H](OC(=O)c4ccccc4)[C@@H]3[C@H]1OC(C)=O)C2(C)C | inactive | 
35 | CCC1(O)CCC2C3CCC4=CC(=O)CCC4C3CCC21CC (stereo not given) | inactive | 
36 | C#CCO[C@H]1CN2CCC1CC2 | inactive | 
37 | CC[C@@H]1C[C@H]2CC[C@H](O2)[C@H](C)C(=O)O[C@@H](C)C[C@@H]2CC[C@@H](O2)[C@@H](C)C(=O)O[C@H](CC)C[C@H]2CC[C@H](O2)[C@H](C)C(=O)O[C@@H](C)C[C@@H]2CC[C@@H](O2)[C@@H](C)C(=O)O1 | 794 nM (active) | 
38 | C=C1C(=O)CC2OC2(C)CC2OC(=O)C(=C)C2C(O)C1OC(=O)/C(C)=C\C (stereo not given) | inactive | 
39 | COC1CC(O[C@H]2CC[C@]3(C=O)C4CC[C@]5(C)[C@@H](C6=CC(=O)OC6)CC[C@]5(O)[C@@H]4CC[C@@H]3C2)OC(C)C1O[C@@H]1O[C@H](CO)[C@@H](O[C@@H]2O[C@H](CO)[C@@H](O)[C@H](O)[C@H]2O)[C@H](O)[C@H]1O (stereo not given in full) | 398 nM (active) | 
40 | Fc1cc(F)c2c(c1)[C@H]1C=CC[C@H]1C(c1cccnc1)N2 (stereo not given in full) | 14100 nM (active) | 
